In the supplement of paper PMC3334620:
Whole data set: some 33,000 sequences, median “E-score (-0.5 to 0.5)” near -0.015, cut for the highest 2% near 0.3. For the sample, the highest values were picked, then their nearest neighbours and some sequences at random.

target: T1, Abf1 (UniProt P14164); assay: PBM E-score (8-mer binding enrichment) (E-score (-0.5 to 0.5)); higher = stronger / more preferred TF binding; conditions: protein concentration: 200 nM; construct: GST-full length
T1 sequence: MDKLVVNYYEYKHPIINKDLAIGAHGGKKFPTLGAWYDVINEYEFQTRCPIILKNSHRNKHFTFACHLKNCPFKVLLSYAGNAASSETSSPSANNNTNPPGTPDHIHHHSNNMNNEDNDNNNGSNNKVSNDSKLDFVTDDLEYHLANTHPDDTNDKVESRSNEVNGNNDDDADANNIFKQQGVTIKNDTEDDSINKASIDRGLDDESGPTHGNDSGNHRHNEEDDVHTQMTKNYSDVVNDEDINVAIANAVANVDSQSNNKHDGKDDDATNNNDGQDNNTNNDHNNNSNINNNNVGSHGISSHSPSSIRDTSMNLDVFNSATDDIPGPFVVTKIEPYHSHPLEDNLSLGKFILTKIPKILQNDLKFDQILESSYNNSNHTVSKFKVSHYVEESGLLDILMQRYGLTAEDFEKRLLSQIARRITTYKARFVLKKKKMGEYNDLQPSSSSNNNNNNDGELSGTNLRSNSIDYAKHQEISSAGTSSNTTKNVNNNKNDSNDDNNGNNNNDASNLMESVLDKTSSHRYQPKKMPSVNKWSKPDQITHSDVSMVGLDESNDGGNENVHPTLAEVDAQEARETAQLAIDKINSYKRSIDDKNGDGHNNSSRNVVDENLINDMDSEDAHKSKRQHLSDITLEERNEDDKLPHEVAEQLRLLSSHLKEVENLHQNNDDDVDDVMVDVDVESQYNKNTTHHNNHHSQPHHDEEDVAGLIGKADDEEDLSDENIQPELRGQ
Summary of the method: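 The E-score, a modified Wilcoxon-Mann-Whitney statistic, was computed by the Universal PBM Analysis Suite for every ungapped eight-base word pooled with its reverse complement. Scans behind it were normalised with masliner after bound GST-tagged yeast transcription factors were detected with fluorescent anti-GST. The proteins, at about 100-200 nM, had been applied to universal all-10-mer Agilent arrays made double-stranded by primer extension.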

Q: With AGAATGAA as the sequence, how does the “PBM E-score” value read?
A: Its value is 0.144.

Q: For AGTGATAT, which “PBM E-score” value is on record?
A: Its value is 0.442.

Q: Which “PBM E-score” value does the source give for ACAGCTAG here?
A: The value was -0.181.

Q: With GACGAACA as the sequence, how does the “PBM E-score” value read?
A: Its value is 0.253.

Q: CGGGTTAG was tested. Which “PBM E-score” value did it give?
A: The value was -0.173.

Q: With CGCCGTAC as the sequence, how does the “PBM E-score” value read?
A: The value was 0.315.

Q: AGCACCAC was tested. Which “PBM E-score” value did it give?
A: Its value is -0.214.

Q: With CCGATATA as the sequence, how does the “PBM E-score” value read?
A: The value was 0.0343.

Q: How did the “PBM E-score” value turn out when ACAACTCG was run?
A: Its value is 0.0757.

Q: With CCCGACGA as the sequence, how does the “PBM E-score” value read?
A: The value was 0.196.

Q: For AGTGAGCG, which “PBM E-score” value is on record?
A: Its value is 0.24.

Q: CACCTCGC was tested. Which “PBM E-score” value did it give?
A: Its value is -0.0945.

Q: With CAAATGAA as the sequence, how does the “PBM E-score” value read?
A: The value was -0.155.

Q: How did the “PBM E-score” value turn out when ACGGCGAT was run?
A: The value was 0.313.

Q: ATCACTTG was tested. Which “PBM E-score” value did it give?
A: Its value is 0.355.

Q: ATGATGCC was tested. Which “PBM E-score” value did it give?
A: The value was 0.0807.

Q: AGATAAGG was tested. Which “PBM E-score” value did it give?
A: Its value is 0.00618.

Q: Which “PBM E-score” value does the source give for ATGTGATC here?
A: Its value is 0.18.

Q: For ACCACCTA, which “PBM E-score” value is on record?
A: Its value is -0.168.

Q: For AACGTACA, which “PBM E-score” value is on record?
A: The value was 0.0978.

Q: GTATAGGA was tested. Which “PBM E-score” value did it give?
A: The value was 0.0694.

Q: CAACTCGC was tested. Which “PBM E-score” value did it give?
A: The value was 0.0334.

Q: How did the “PBM E-score” value turn out when GATGTCCC was run?
A: Its value is 0.209.

Q: With ATGAACCC as the sequence, how does the “PBM E-score” value read?
A: The value was -0.0465.

Q: How did the “PBM E-score” value turn out when AAGATCGT was run?
A: The value was 0.332.

Q: Which “PBM E-score” value does the source give for GCATACGC here?
A: Its value is -0.149.

Q: AGTCCCCG was tested. Which “PBM E-score” value did it give?
A: Its value is -0.265.

Q: CGTGTCAG was tested. Which “PBM E-score” value did it give?
A: Its value is 0.27.

Q: How did the “PBM E-score” value turn out when AATACTAC was run?
A: The value was 0.301.

Q: For GCGTCATA, which “PBM E-score” value is on record?
A: The value was 0.138.

Q: With AGGTTACT as the sequence, how does the “PBM E-score” value read?
A: Its value is 0.024.

Q: ACGAAAAG was tested. Which “PBM E-score” value did it give?
A: Its value is 0.218.

Q: For CCTGATGA, which “PBM E-score” value is on record?
A: The value was 0.139.

Q: Which “PBM E-score” value does the source give for CATATAAC here?
A: The value was 0.155.

Q: CAGTACAA was tested. Which “PBM E-score” value did it give?
A: The value was 0.0284.

Q: AGCACACC was tested. Which “PBM E-score” value did it give?
A: Its value is -0.13.

Q: GCCTACCC was tested. Which “PBM E-score” value did it give?
A: Its value is -0.25.

Q: For ATTTCTTG, which “PBM E-score” value is on record?
A: The value was 0.167.

Q: How did the “PBM E-score” value turn out when ATGTCGGG was run?
A: Its value is 0.0062.

Q: With TGACATCA as the sequence, how does the “PBM E-score” value read?
A: The value was 0.274.

Q: How did the “PBM E-score” value turn out when CTCACTCC was run?
A: The value was -0.0715.

Q: Which “PBM E-score” value does the source give for GAGAAGGA here?
A: The value was -0.18.

Q: For GTTGATCA, which “PBM E-score” value is on record?
A: Its value is 0.298.

Q: CTGACGTC was tested. Which “PBM E-score” value did it give?
A: The value was 0.137.

Q: With CGGACGCC as the sequence, how does the “PBM E-score” value read?
A: The value was -0.0127.

Q: ATTGTGGG was tested. Which “PBM E-score” value did it give?
A: The value was -0.127.

Q: Which “PBM E-score” value does the source give for AGTACTCA here?
A: The value was -0.0128.

Q: TTGACAAA was tested. Which “PBM E-score” value did it give?
A: The value was 0.182.

Q: How did the “PBM E-score” value turn out when CGTACACA was run?
A: The value was 0.318.

Q: How did the “PBM E-score” value turn out when AATGTCGT was run?
A: The value was 0.302.

Q: Which “PBM E-score” value does the source give for CGAGCTTA here?
A: The value was -0.0534.

Q: Which “PBM E-score” value does the source give for ACTGGTAC here?
A: Its value is -0.0194.

Q: CGATGAGA was tested. Which “PBM E-score” value did it give?
A: Its value is 0.19.

Q: With CATTAGGC as the sequence, how does the “PBM E-score” value read?
A: Its value is 0.0172.

Q: Which “PBM E-score” value does the source give for AGCGTCAC here?
A: The value was -0.00719.

Q: For AACACAAC, which “PBM E-score” value is on record?
A: The value was -0.029.

Q: GCCGTAGA was tested. Which “PBM E-score” value did it give?
A: Its value is 0.371.

Q: With TAATGCCA as the sequence, how does the “PBM E-score” value read?
A: The value was -0.0319.

Q: For TTACGGAA, which “PBM E-score” value is on record?
A: The value was 0.124.

Q: With CCTATTCC as the sequence, how does the “PBM E-score” value read?
A: The value was -0.139.

Q: Which “PBM E-score” value does the source give for CGTACGAG here?
A: The value was 0.343.

Q: For ACGTATCT, which “PBM E-score” value is on record?
A: Its value is -0.0664.

Q: Which “PBM E-score” value does the source give for GTCGTACA here?
A: Its value is 0.383.

Q: For ATACGGAC, which “PBM E-score” value is on record?
A: Its value is 0.142.

Q: With CATACTGA as the sequence, how does the “PBM E-score” value read?
A: Its value is -0.108.

Q: With CCGTGACA as the sequence, how does the “PBM E-score” value read?
A: The value was 0.363.

Q: Which “PBM E-score” value does the source give for CATCGTGG here?
A: Its value is 0.0192.

Q: AAGTGGTC was tested. Which “PBM E-score” value did it give?
A: Its value is -0.131.

Q: For GTGCCTTA, which “PBM E-score” value is on record?
A: The value was 0.0147.

Q: With AGTCATCA as the sequence, how does the “PBM E-score” value read?
A: The value was 0.135.

Q: ACAGACGA was tested. Which “PBM E-score” value did it give?
A: The value was 0.236.

Q: AAATCGTC was tested. Which “PBM E-score” value did it give?
A: Its value is 0.347.

Q: Which “PBM E-score” value does the source give for GGACGAGA here?
A: The value was 0.145.

Q: ATTCGTCA was tested. Which “PBM E-score” value did it give?
A: Its value is 0.164.

Q: How did the “PBM E-score” value turn out when GGGCTATA was run?
A: Its value is -0.0762.

Q: Which “PBM E-score” value does the source give for GTCGCGAA here?
A: The value was 0.188.

Q: Which “PBM E-score” value does the source give for GGAGAGCA here?
A: The value was -0.253.

Q: For GCAGGCAC, which “PBM E-score” value is on record?
A: Its value is -0.145.

Q: For CTTCGTAC, which “PBM E-score” value is on record?
A: The value was 0.414.

Q: Which “PBM E-score” value does the source give for ATAATTAT here?
A: The value was 0.303.

Q: How did the “PBM E-score” value turn out when CATGATAA was run?
A: Its value is 0.356.

Q: How did the “PBM E-score” value turn out when CGTCATCC was run?
A: The value was 0.167.

Q: Which “PBM E-score” value does the source give for GTATAAAA here?
A: Its value is 0.356.

Q: With AGTGATCG as the sequence, how does the “PBM E-score” value read?
A: Its value is 0.239.

Q: For CGAATACG, which “PBM E-score” value is on record?
A: Its value is 0.189.

Q: Which “PBM E-score” value does the source give for ACCCCCGT here?
A: Its value is -0.0911.
